According to the supplement of paper PMC8728848:
Shown is part of a subset that was picked to be rich in the strongest signals.

Tests used:
Experiment in all cases: glycan array binding signal (z-score within array); higher = stronger binding
Conditions in all cases: glycan notation: IUPAC condensed, linker removed
[1] = target: Fuc(a1-2)Gal(b1-4)Glc6S
How it was run: (§1)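 From the Consortium for Functional Glycomics database, 3228 arrays were curated, keeping only those whose protein sequence was available. Binding is given as a within-array Z-score averaged across arrays sharing a protein sequence and across linkers. Negative Z-scores can be read as non-binding.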

[2] = target: Fuc(a1-2)[GalNAc(a1-3)]Gal(b1-4)[Fuc(a1-3)]GlcNAc
How it was run: as §1

[3] = target: Fuc(a1-2)[GalNAc(a1-4)]Gal(b1-4)GlcNAc
How it was run: as §1

[4] = target: Fuc(a1-2)[GalNAc(b1-3)]Gal
How it was run: as §1

[5] = target: Gal(a1-3)Gal
How it was run: as §1

[6] = target: Gal(a1-3)Gal(b1-4)Glc
How it was run: as §1

[7] = target: Gal(a1-4)Gal(b1-4)GlcNAc
How it was run: as §1

[8] = target: Gal(b1-3)[Fuc(a1-4)]GlcNAc(b1-3)Gal(b1-4)GlcNAc
How it was run: as §1

[9] = target: Gal(b1-3)[Fuc(a1-4)]GlcNAc(b1-3)Gal(b1-4)[Fuc(a1-3)]GlcNAc
How it was run: as §1

[10] = target: Gal(b1-4)GlcNAc(a1-6)Gal(b1-4)GlcNAc
How it was run: as §1

[11] = target: Gal(b1-4)GlcNAc(b1-3)Gal(b1-4)[Fuc(a1-3)]GlcNAc(b1-3)Gal(b1-4)[Fuc(a1-3)]GlcNAc
How it was run: as §1

[12] = target: Gal(b1-4)GlcNAc(b1-3)GalNAc
How it was run: as §1

[13] = target: Gal(b1-4)GlcNAc(b1-3)[Gal(b1-4)GlcNAc(b1-6)]Gal(b1-4)GlcNAc
How it was run: as §1

[14] = target: Gal(b1-4)GlcNAc(b1-6)Gal(b1-4)GlcNAc
How it was run: as §1

[15] = target: GalNAc(a1-3)Gal
How it was run: as §1

[16] = target: GalNAc(b1-3)Gal
How it was run: as §1

[17] = target: GalNAc(b1-3)Gal(a1-4)Gal(b1-4)GlcNAc
How it was run: as §1

[18] = target: GalNAc(b1-3)GalNAc
How it was run: as §1

[19] = target: GlcNAc(b1-3)Gal(b1-4)GlcNAc
How it was run: as §1

[20] = target: Man(a1-2)Man(a1-2)Man(a1-6)[Man(a1-3)]Man
How it was run: as §1

[21] = target: Man(a1-2)Man(a1-3)Man
How it was run: as §1

[22] = target: Man(a1-2)Man(a1-3)[Man(a1-6)]Man(a1-6)[Man(a1-2)Man(a1-3)]Man(b1-4)GlcNAc(b1-4)GlcNAc
How it was run: as §1

[23] = target: Neu5Ac(a2-3)Gal(b1-3)[Fuc(a1-4)]GlcNAc
How it was run: as §1

[24] = target: Neu5Ac(a2-3)Gal6S(b1-4)GlcNAc
How it was run: as §1

[25] = target: Neu5Ac(a2-3)GalNAc(b1-4)GlcNAc
How it was run: as §1

[26] = target: Neu5Ac(a2-6)Gal(b1-4)GlcNAc6S
How it was run: as §1

[27] = target: Neu5Ac(a2-8)Neu5Ac(a2-8)Neu5Ac(a2-8)Neu5Ac(a2-3)[GalNAc(b1-4)]Gal(b1-4)Glc
How it was run: as §1

B1: CBM32-5 (Clostridium perfringens) (protein)
chain: MGSSHHHHHHSSGLVPRGSHMASALPQGNMKATATSEHPDVGNEGLAKFAIDGKENTIWHTKYNPVEELPQSITLELGGSYEINKFTYLPRSGAKNGNITKYELHVSEDGNNFRKISEGNWDDSGSLKTLKFNSTKATHVKLVALEGVGGFASAAELNVFA
[1]
  glycan array binding signal (z-score): -0.037
[2]
  glycan array binding signal (z-score): -0.639
[3]
  glycan array binding signal (z-score): 9.74
[4]
  glycan array binding signal (z-score): 6.11
[5]
  glycan array binding signal (z-score): -0.718
[6]
  glycan array binding signal (z-score): 2.12
[7]
  glycan array binding signal (z-score): 0.124
[8]
  glycan array binding signal (z-score): -0.65
[9]
  glycan array binding signal (z-score): -0.543
[10]
  glycan array binding signal (z-score): 0.343
[11]
  glycan array binding signal (z-score): -0.59
[12]
  glycan array binding signal (z-score): 0.285
[13]
  glycan array binding signal (z-score): 3.1
[14]
  glycan array binding signal (z-score): 0.749
[15]
  glycan array binding signal (z-score): 2.91
[16]
  glycan array binding signal (z-score): 4.11
[17]
  glycan array binding signal (z-score): 1.22
[18]
  glycan array binding signal (z-score): 0.845
[19]
  glycan array binding signal (z-score): -0.249
[20]
  glycan array binding signal (z-score): -0.584
[21]
  glycan array binding signal (z-score): -0.091
[22]
  glycan array binding signal (z-score): -0.536
[23]
  glycan array binding signal (z-score): -0.236
[24]
  glycan array binding signal (z-score): -0.395
[25]
  glycan array binding signal (z-score): -0.526
[26]
  glycan array binding signal (z-score): -0.183
[27]
  glycan array binding signal (z-score): -0.621
